# Laboratory results taken from the supplement of paper PMC11732987, “Enantioselective OTUD7B fragment discovery through chemoproteomics screening and high-throughput optimisation” (Communications Chemistry, 2025).
# Values without a mark were called inactive.
# Experiments:
# Assay in all cases: log2 ratio of Biotin-Ahx-Ub-VS probe labelling (fragment/DMSO); higher = less target engagement (more negative = stronger competition), active = hit call of the paper (q ≤ 0.05, log2 ratio ≤ -1)
# Conditions in all cases: compound concentration: 200 uM; treatment time: 3 h
# USP19 = target: T1, USP19 (UniProt O94966)
# T1 sequence (whole entry): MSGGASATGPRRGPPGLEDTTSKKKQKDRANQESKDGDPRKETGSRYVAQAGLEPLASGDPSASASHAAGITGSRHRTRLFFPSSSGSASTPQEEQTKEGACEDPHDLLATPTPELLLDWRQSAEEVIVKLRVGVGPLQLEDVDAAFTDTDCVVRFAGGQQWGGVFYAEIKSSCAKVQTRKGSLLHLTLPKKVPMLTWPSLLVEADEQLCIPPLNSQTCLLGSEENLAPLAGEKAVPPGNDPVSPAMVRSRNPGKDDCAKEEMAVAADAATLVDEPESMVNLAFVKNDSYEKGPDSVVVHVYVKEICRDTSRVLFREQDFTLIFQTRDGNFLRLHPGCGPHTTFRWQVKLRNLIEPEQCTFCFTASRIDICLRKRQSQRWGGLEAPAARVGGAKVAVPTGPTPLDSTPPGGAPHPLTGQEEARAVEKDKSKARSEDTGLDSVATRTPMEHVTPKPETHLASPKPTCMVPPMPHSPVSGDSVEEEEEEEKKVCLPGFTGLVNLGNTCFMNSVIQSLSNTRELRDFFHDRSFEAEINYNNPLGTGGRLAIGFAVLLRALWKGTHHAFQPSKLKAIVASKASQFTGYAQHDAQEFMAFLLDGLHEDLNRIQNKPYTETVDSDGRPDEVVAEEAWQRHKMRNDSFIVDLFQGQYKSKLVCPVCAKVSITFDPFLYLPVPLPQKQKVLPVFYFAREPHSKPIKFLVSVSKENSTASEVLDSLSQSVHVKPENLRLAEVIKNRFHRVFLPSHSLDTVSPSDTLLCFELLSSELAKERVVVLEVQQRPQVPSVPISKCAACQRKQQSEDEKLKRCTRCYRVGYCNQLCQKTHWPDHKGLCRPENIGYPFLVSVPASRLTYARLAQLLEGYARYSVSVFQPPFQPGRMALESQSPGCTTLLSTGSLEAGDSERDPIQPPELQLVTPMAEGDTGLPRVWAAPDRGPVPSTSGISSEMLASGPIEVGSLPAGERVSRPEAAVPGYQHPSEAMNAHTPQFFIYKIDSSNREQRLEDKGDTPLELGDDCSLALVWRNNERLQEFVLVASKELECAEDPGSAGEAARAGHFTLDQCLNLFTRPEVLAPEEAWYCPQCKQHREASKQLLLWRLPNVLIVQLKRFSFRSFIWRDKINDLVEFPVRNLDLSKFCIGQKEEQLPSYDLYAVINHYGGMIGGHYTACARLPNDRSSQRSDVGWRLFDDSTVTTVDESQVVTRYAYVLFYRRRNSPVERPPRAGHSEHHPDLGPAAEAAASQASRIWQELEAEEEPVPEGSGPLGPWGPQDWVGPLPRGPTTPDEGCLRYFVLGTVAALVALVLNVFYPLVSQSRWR
# Procedure, shortened: (§1)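 Each value is an average log2 ratio of fragment to vehicle, tested by unpaired t-test. The underlying Spectronaut label-free quantities were global-median-normalised, and only proteins with ≥2 unique peptides were included. Triplicate HEK293T lysate samples (495 µg) were exposed to fragment at 200 µM or vehicle for 3 h, then to Biotin-Ahx-Ub-VS at 0.5 µM final for 1 h, before NeutrAvidin enrichment of labelled DUBs, LysC and trypsin digestion, and diaPASEF LC-MS/MS.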
# USP22 = target: T2, USP22 (UniProt Q9UPT9)
# T2 sequence (whole entry): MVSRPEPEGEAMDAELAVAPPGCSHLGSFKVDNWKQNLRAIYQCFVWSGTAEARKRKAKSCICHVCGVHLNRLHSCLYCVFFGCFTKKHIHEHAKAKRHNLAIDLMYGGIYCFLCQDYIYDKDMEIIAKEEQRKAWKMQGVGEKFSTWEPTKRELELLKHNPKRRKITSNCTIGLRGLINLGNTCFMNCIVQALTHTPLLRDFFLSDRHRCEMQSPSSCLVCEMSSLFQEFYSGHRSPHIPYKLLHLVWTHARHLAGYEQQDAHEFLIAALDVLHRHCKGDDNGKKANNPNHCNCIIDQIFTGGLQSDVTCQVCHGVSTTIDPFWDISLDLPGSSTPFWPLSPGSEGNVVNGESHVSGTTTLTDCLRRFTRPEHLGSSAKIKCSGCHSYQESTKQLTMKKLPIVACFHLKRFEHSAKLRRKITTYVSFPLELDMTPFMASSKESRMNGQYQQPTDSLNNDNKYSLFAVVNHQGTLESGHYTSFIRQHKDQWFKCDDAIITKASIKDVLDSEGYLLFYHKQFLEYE
# Procedure, shortened: as §1
# USP24 = USP24 (UniProt Q9UPU5)
# USP24, sequence (Q9UPU5 whole entry): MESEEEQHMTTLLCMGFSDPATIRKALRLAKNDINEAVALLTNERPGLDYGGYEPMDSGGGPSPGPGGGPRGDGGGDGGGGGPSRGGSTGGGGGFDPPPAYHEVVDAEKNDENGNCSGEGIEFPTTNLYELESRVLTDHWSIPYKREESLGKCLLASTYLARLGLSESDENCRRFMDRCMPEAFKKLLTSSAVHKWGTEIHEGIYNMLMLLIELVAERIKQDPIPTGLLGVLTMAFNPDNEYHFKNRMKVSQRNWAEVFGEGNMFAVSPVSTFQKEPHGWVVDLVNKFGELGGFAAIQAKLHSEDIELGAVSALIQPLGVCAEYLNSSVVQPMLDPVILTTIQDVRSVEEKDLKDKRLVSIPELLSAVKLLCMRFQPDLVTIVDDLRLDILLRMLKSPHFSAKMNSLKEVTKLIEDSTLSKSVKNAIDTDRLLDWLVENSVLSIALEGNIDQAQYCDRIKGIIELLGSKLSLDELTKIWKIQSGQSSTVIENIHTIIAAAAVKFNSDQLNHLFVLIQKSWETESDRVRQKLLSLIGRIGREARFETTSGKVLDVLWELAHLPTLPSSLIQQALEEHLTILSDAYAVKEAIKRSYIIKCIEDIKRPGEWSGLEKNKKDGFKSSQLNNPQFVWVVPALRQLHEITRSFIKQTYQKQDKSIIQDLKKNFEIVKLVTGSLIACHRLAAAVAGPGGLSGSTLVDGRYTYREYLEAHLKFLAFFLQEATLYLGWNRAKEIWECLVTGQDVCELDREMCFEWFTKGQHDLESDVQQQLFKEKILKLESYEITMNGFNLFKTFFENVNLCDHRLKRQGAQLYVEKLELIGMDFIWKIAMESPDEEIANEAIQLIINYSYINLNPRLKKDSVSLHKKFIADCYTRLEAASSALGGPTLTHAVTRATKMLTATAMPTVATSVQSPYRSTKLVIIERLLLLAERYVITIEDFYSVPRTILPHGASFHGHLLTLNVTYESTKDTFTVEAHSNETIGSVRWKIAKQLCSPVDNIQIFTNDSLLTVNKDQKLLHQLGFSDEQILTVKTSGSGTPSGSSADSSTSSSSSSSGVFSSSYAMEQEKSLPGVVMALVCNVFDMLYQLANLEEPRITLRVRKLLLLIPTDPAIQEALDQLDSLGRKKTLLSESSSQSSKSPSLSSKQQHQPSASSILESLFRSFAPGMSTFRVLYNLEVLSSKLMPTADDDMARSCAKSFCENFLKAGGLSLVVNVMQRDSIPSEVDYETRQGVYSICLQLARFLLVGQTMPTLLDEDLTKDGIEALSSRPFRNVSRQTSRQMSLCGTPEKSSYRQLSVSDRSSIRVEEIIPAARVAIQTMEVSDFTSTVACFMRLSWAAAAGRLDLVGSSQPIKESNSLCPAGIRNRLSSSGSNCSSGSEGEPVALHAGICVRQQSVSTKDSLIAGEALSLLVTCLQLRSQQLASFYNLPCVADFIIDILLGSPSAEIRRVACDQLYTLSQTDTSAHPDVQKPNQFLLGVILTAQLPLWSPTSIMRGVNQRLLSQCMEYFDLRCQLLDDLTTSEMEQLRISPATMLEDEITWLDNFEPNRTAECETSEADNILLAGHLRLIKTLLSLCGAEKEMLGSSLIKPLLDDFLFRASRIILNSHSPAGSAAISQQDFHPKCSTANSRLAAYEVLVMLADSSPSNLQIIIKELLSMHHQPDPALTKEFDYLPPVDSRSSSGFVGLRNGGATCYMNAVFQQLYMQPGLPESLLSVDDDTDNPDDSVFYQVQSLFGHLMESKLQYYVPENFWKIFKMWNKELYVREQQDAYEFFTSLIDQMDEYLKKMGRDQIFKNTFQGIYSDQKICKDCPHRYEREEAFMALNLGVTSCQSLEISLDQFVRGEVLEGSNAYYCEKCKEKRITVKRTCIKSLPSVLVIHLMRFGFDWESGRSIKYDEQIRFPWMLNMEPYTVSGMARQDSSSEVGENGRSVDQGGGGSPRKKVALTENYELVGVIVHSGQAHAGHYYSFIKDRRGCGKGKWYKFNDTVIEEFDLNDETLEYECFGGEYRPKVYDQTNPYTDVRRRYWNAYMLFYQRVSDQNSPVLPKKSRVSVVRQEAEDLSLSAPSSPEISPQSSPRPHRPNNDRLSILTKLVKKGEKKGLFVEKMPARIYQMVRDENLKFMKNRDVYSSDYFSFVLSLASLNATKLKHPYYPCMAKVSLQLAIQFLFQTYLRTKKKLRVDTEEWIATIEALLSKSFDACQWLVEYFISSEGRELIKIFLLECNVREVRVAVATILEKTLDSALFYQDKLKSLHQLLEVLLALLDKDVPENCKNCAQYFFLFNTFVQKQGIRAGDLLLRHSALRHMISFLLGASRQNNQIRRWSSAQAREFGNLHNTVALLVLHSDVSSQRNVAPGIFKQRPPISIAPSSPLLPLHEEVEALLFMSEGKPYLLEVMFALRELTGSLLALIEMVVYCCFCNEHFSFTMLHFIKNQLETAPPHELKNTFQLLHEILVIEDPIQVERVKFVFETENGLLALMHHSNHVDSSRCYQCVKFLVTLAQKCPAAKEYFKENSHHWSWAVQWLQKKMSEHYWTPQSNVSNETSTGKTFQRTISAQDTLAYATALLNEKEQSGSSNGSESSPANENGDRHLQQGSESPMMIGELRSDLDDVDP
# Procedure, shortened: as §1
# USP25 = target: T3, USP25 (UniProt Q9UHP3)
# T3 sequence (whole entry): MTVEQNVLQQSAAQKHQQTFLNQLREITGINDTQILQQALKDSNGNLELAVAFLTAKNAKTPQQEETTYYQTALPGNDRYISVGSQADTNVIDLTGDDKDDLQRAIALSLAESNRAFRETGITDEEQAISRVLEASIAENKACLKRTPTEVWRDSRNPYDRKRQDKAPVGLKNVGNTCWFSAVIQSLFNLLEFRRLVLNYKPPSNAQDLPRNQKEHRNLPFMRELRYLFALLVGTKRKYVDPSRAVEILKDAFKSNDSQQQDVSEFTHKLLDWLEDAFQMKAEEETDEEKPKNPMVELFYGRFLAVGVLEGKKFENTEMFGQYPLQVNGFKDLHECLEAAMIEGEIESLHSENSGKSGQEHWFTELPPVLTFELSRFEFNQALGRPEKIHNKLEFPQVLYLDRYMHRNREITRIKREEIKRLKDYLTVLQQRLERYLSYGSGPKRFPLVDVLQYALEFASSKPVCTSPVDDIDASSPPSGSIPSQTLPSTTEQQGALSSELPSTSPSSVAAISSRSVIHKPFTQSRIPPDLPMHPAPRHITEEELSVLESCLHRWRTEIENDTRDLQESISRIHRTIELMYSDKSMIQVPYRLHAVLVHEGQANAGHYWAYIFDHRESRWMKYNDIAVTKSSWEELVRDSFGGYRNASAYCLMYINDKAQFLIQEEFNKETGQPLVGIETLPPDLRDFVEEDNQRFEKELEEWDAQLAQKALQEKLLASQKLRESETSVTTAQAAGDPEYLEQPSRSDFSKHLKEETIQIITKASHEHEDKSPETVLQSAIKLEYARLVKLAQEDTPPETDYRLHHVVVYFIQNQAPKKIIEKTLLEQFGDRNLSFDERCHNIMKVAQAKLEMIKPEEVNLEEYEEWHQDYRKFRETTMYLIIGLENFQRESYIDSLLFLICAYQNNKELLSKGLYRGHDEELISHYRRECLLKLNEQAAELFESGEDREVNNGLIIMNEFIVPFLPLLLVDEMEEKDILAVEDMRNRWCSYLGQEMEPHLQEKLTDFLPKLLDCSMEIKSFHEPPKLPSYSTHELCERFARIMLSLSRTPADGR
# Procedure, shortened: as §1
# USP28 = target: T4, USP28 (UniProt Q96RU2)
# T4 sequence (whole entry): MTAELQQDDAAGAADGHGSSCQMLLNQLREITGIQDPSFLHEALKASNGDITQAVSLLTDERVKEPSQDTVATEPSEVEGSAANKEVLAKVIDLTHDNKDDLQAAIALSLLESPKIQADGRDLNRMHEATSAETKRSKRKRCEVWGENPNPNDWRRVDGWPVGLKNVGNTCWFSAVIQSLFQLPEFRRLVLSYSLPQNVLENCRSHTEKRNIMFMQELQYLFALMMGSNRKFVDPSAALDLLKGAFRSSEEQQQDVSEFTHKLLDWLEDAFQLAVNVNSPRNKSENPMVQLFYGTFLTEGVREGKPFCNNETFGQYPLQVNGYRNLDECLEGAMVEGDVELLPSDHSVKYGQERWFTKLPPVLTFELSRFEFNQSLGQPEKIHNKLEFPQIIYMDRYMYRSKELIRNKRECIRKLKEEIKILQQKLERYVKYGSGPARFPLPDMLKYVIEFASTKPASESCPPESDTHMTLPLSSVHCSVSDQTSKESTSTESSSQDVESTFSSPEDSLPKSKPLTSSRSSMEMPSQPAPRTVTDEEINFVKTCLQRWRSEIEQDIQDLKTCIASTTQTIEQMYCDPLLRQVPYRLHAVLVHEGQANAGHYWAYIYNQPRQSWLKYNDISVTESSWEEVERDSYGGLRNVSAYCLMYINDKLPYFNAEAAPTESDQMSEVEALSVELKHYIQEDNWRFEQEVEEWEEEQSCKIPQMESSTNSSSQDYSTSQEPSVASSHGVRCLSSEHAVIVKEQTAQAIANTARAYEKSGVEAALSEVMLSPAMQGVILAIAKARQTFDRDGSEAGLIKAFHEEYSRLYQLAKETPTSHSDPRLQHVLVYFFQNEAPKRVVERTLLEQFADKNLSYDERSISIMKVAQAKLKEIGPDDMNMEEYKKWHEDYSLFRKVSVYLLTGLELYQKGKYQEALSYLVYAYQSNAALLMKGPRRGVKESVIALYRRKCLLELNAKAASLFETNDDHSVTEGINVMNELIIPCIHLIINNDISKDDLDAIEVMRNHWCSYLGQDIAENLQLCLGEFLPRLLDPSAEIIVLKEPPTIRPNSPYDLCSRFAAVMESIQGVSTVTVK
# Procedure, shortened: as §1
compound,measurement,setting,value
CC1CN(c2ccc(NC(=O)CCl)cc2)CC(C)O1 (stereo not given),log2 ratio of Biotin-Ahx-Ub-VS probe labelling,USP19,-0.126
same,log2 ratio of Biotin-Ahx-Ub-VS probe labelling,USP22,-0.32
same,log2 ratio of Biotin-Ahx-Ub-VS probe labelling,USP24,-0.205
same,log2 ratio of Biotin-Ahx-Ub-VS probe labelling,USP25,-1.58 (active)
same,log2 ratio of Biotin-Ahx-Ub-VS probe labelling,USP28,-1.57 (active)
